# Compound activity (PubChem)
# This excerpt belongs to a sample that is enriched for hits.
# RBX1-CUL1 inh: blocks human RBX1-Cullin-1 di-ubiquitin formation; P62877+Q13616; in vitro K48 di-Ub FRET, acceptor:donor ratio, 45 min; inhibition, % at 10 µM; 140,000 tested, 0.6% active; AID 1347404; in the data active means inhibition above about 25%
# A number is an active result; – = inactive.
SMILES,RBX1-CUL1 inh
O=C1NC(=S)S/C1=C/c1ccc(N2N=C(c3ccccc3)CC2c2ccccc2)cc1 (configuration not stated),80.8
CC12CN3CC(C)(CN(C1)C3c1ccccc1Cl)C2O (configuration not stated),–
CCN(CC)CC(O)COc1ccc(CNC2CCOCC2)cc1OC (configuration not stated),–
CCCC(C(=O)O)N1C(=O)/C(=C/c2ccc(F)cc2)SC1=S (configuration not stated),–
CC1(C)CCc2c(ccc3c2OC(C)(C)CC3)O1,–
Cc1nonc1CC(=O)N1CCC2(CCCN(Cc3ccc(F)c(F)c3)C2)C1 (configuration not stated),–
COc1ccccc1/C=C1\Oc2cccc(OC)c2C1=O,–
Clc1ccccc1C1NCCS1 (configuration not stated),31
C/C(Cl)=C\Cn1c(=O)n(C/C=C(\C)Cl)c(=O)n(C/C=C(\C)Cl)c1=O,–
COc1ccc(OCc2nnc(SCC(=O)Nc3ccccc3OC)o2)cc1,–
N#CC1C(=N)Oc2cc(O)c(C=Nc3cccc(F)c3)cc2C1c1ccco1 (configuration not stated),47.8
Cc1ccc(C(=O)c2coc3c2C(=O)C(=O)C(Br)=C3)cc1,96
NC(=O)c1c(NC(=O)c2cc(-c3ccccc3)nc3ccccc23)sc2c1CCCCCC2,–
CCOC(=O)C1=C(C)N=c2s/c(=C\c3ccccc3)c(=O)n2C1c1ccc(OC)cc1OC (configuration not stated),–
CCCOC(=O)c1ccccc1OC(=O)c1ccc(Cl)cc1Cl,–
CCCN1C(=O)/C(=C/c2ccc(N(C)C)cc2)SC1=S,–
COc1cc(/C=C2/SC(=Nc3ccc(F)cc3)NC2=O)ccc1OCC(=O)Nc1ccc(F)cc1,–
CCN1C(=O)/C(=C/c2cc(OC)c(OCC(=O)O)cc2Br)SC1=Nc1ccc(OC)cc1,–
CCOC(=O)c1ccc(N=C2S/C(=C/c3cc(OC)c(OC)c(OC)c3)C(=O)N2CC)cc1,–
N#Cc1ccccc1COc1ccc(/C=C2/SC(=Nc3cccc(C(=O)O)c3)NC2=O)cc1,89.3
CCOc1cc(C2C3=C(CC(c4ccc(OC)c(OC)c4)CC3=O)N=C(C)C2C(=O)OCCc2ccccc2)ccc1OC(C)=O (configuration not stated),–
COc1cccc(NC(=O)C2C(=O)N(C)c3ccccc32)c1 (configuration not stated),–
N#Cc1ccccc1-c1ccc(/C=C2/SC(=O)NC2=O)o1,–
CSc1ncnc2c1sc1nc(-c3cccs3)cc(C(F)(F)F)c12,–
Cc1cccc(OCc2nnc(SCC(=O)Nc3ccccc3C(C)C)n2C)c1,–
SMILES,RBX1-CUL1 inh
O=C(O)c1ccc(/C=C2\SC(=O)N(CC(=O)N3CCOCC3)C2=O)cc1,–
O=C1c2ccccc2N(c2ccccc2)C(=O)C1Sc1ccccc1 (configuration not stated),–
O=C1S/C(=C\c2cc(Br)cc(Br)c2O)C(=O)N1c1ccc(Cl)cc1,31
N=C1C(Br)C(=O)Nc2nnc(-c3ccc(Cl)cc3)n21 (configuration not stated),32
CCN1CCN(CC(O)COc2ccc(CN3CCN(C(C)=O)CC3)cc2OC)CC1 (configuration not stated),–
COc1ccccc1C(=O)NC(NNc1ccc(F)cc1)(C(F)(F)F)C(F)(F)F,–
CN1C2CCC1/C(=C/c1cccn1C)C(=O)/C2=C\c1cccn1C,25
O=C(NC1CCCCC1)N1CCCn2c(SCc3ccccc3Cl)nnc21,–
CC(C)Oc1ccccc1/C=C1\C(=O)NC(=S)N(c2cccc(F)c2)C1=O,–
COc1ccccc1N1CCN(C(=O)Cc2c(SC)[nH]c3ccccc23)CC1,–
COc1ccc(NC(=S)NC(=O)c2cccc(Cl)c2)cc1,–
O=C1N=C(c2ccccc2)N(c2ccccc2)C(=O)C1C(=O)c1ccccc1Br (configuration not stated),–
CCOc1ccc(NC(=S)NCCO)cc1,–
C=CCN1C(=O)/C(=C\c2cccc(OCc3ccc(F)cc3)c2)C(=O)NC1=S,–
O=C1S/C(=C\c2cc(Cl)c(O)c(Cl)c2)C(=O)N1c1cccc(Cl)c1,–
CCOc1ccc(NC(=S)NCCCO)cc1,–
CCOC(=O)N1CCc2c(sc(NC(=O)Cc3ccccc3)c2C(=O)Nc2ccc(C(=O)OC)cc2)C1,–
COCCc1nc2ccc(C(=O)NCCN3CCC(c4ccccc4)C3)cc2o1 (configuration not stated),–
Nc1ncncc1[N+](=O)[O-],–
O=C1COC(=S)N1c1ccccc1,–
Cc1ccc(S(=O)(=O)N=S(C)c2cccc(C(=O)O)c2)cc1 (configuration not stated),–
CCN(CC)Cc1nc2ccccc2c(=O)[nH]1,–
COc1ccc(OC)c2c(=O)c(=O)c12,–
N=C1/C(=C/c2ccc(-c3ccc(F)cc3)o2)C(=O)N=C2SC(C(F)(F)F)=NN12,93
O=C(Nc1cccc2ccccc12)c1ccc2c(c1)OCO2,–
SMILES,RBX1-CUL1 inh
CCN1C(=O)S/C(=C/c2cccn2C)C1=O,–
O=C1C=CC2=C(c3ccccc3C(=O)O)C3C=CC(=O)C(Br)C3OC2=C1Br (configuration not stated),113
O=C1NC(=Nc2ccc(F)cc2)S/C1=C\c1ccc(OCc2cccc(C(=O)O)c2)cc1,–
CCOc1cc(CNc2ccc(O)cc2)cc(Br)c1OCc1ccccc1,–
COc1ccc(Cl)cc1NC(=O)c1c(NCc2ccc(C)o2)sc2c1CCC(C)C2 (configuration not stated),–
Cc1ccc(S(=O)/C(F)=C/c2ccccc2)cc1 (configuration not stated),–
CSCCC(=O)N1CCC(C2CCN(Cc3cccc(F)c3F)CC2)C1 (configuration not stated),–
Cc1ccc2cc(C3=C/C(=C/c4ccc(N5CCOCC5)o4)C(=O)O3)ccc2c1,95.9
Cc1nc(CN)cc(N2CCC(Cn3cccn3)CC2)n1,–
O=C1S/C(=C\c2ccccc2)C(=O)N1Cc1ccc(F)cc1,–
CC12CN(C(=O)C(c3ccccc3)c3ccccc3)C3(C#N)CC1CCC23C (configuration not stated),–
CCc1[nH]nc2c1C(c1ccccc1OC)C(C#N)C(=N)O2 (configuration not stated),–
CCC(C(=O)NCc1cc(=O)[nH]cn1)n1cc(C(C)=O)c2ccccc21 (configuration not stated),–
Cc1ccc(N2C(=O)NC(=O)/C(=C\c3cc(Br)c(Sc4ccc(Cl)cc4)o3)C2=O)cc1,100
Cc1cc(C)nc(NS(=O)(=O)c2ccc(NC(=O)Nc3ccc(Cl)cc3)cc2)n1,25
NC(=O)Cn1cc(/C=C2\SC(=Nc3ccccc3)N(C3CCCC3)C2=O)c2ccccc21,–
C=CCN1C(=O)/C(=C/c2ccc(-c3cccc(C(F)(F)F)c3)o2)C(=O)NC1=S,103
N#CCC(=O)NC1CCCCCC1,–
O=c1c(SCc2ccco2)c(SCc2ccco2)cnn1-c1ccccc1,31
O=C(CCc1cnccn1)N1CCC(CO)(Cc2cccc(F)c2)CC1,–
